Experimental data as given in ChEMBL document CHEMBL3988442, “University of Dundee, Small-Polar-MMV Screening Library” (2021).
For some assays here: Measured potencies and affinities stand elsewhere.

Key:
Design in all cases: scale not given: direction of the effect not stated beside the values
[1] = target: Protein translocase subunit SecA (Escherichia coli (strain K12)) (UniProt P10408); test: Assay to Identify E. coli SecA ATPase Inhibitors; assay type: functional; details: 30 µM
[2] = target: T1, Ubiquitin-activating enzyme e1, putative (Leishmania donovani (strain BPK282A1)) (UniProt E9BSI1); test: Leishmania donovani Ubiquitin Activating Enzyme (LdE1); assay type: functional; details: 30 µM
T1 sequence (whole entry): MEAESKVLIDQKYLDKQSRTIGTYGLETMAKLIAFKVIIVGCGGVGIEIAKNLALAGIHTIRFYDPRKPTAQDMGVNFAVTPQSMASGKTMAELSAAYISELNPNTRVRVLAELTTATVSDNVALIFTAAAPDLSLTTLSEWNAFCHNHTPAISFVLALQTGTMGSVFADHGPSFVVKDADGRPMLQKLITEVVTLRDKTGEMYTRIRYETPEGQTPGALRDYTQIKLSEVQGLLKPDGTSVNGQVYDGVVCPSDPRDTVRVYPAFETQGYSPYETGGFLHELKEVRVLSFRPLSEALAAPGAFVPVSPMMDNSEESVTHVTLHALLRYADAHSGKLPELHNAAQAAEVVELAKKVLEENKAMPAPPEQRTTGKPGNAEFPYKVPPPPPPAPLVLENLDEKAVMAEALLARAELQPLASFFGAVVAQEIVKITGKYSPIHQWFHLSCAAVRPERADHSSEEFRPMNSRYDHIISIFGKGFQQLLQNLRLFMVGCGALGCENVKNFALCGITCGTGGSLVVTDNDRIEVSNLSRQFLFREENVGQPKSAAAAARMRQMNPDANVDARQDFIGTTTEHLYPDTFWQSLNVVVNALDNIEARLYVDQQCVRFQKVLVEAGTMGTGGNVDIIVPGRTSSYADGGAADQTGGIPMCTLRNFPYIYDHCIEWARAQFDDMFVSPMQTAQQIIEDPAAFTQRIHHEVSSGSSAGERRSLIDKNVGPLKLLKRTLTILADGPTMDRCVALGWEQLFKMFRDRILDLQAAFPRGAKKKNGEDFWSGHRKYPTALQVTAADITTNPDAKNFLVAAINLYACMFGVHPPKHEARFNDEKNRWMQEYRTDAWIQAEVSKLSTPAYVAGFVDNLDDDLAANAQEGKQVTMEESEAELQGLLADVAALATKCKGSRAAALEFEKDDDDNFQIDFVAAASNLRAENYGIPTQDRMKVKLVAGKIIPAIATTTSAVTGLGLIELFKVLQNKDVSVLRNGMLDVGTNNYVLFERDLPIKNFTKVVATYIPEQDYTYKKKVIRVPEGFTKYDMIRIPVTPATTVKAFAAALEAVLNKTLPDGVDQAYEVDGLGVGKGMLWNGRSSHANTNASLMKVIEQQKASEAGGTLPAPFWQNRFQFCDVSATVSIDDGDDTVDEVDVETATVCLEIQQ

[3] = target: AMP-activated protein kinase, AMPK (Homo sapiens) (UniProt P54646+O43741+P54619+Q9UGJ0+Q9Y478+Q13131+Q9UGI9); test: AMP-dependent Kinase enzyme assay. An in vitro enzyme assay that detects ADP turnover that is directly proportional to AMPK activity. This uses naive AMPK that is activated during the assay with MK-8722; assay type: functional; details: 30 µM
[4] = target: Sialic acid-binding Ig-like lectin 9 (Homo sapiens) (UniProt Q9Y336); test: Hs-Siglec9 ALPHAscreen SOP 20170721; details: 10 µM
[5] = system: Trypanosoma cruzi; test: Trypanosoma cruzi phosphomannomutase and mannose-1-phosphate guanylyltransferase assay; assay type: functional; details: 10 µM
[6] = target: T2, Arginase-2, mitochondrial (Homo sapiens) (UniProt P78540); test: in vitro enzyme assay to detect the production of urea directly proportional to the activity of Arginase II; assay type: functional; details: 33.3 µM; also: in the data most compounds retested in dose-response had high values
T2 sequence (whole entry): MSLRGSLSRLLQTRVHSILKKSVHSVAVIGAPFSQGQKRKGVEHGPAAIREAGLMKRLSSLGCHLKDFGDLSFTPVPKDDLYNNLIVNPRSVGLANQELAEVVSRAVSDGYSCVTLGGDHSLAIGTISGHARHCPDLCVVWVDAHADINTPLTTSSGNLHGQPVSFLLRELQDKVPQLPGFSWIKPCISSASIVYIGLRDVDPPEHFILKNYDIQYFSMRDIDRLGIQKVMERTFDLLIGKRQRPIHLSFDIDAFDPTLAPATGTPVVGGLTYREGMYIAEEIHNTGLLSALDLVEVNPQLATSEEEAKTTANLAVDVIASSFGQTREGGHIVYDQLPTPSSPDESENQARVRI

[7] = target: T3, Proteasome subunit beta (Trypanosoma cruzi) (UniProt O96673); test: Trypanosoma cruzi proteasome chymotrypsin-like activity (TcProtChymo) assay.; also: in the data most compounds retested in dose-response had high values; assay type: functional; details: 9.37 µM
T3 sequence (whole entry): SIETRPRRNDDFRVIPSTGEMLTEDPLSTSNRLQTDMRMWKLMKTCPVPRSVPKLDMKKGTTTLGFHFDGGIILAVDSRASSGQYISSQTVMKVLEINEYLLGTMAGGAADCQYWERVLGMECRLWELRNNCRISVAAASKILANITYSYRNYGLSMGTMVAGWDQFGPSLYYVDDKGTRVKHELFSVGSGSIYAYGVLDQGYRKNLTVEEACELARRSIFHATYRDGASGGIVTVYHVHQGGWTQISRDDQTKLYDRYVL

[8] = organism: Homo sapiens; test: To identify inhibition of the IFN signalling (Jak-Stat) pathway via expression of an eGFP reporter gene under the control of an IFN-stimulated response element (ISRE) containing MxA promoter.; assay type: functional; details: 30 µM
[9] = target: T4, Tyrosyl-tRNA synthetase, putative (Trypanosoma cruzi (strain CL Brener)) (UniProt Q4DSP6); test: Trypanosoma cruzi tyrosyl tRNA synthetase (TcYRS) _High Tyrosine SOP; assay type: functional; details: 30 µM; also: in the data most compounds retested in dose-response had high values
T4 sequence (whole entry): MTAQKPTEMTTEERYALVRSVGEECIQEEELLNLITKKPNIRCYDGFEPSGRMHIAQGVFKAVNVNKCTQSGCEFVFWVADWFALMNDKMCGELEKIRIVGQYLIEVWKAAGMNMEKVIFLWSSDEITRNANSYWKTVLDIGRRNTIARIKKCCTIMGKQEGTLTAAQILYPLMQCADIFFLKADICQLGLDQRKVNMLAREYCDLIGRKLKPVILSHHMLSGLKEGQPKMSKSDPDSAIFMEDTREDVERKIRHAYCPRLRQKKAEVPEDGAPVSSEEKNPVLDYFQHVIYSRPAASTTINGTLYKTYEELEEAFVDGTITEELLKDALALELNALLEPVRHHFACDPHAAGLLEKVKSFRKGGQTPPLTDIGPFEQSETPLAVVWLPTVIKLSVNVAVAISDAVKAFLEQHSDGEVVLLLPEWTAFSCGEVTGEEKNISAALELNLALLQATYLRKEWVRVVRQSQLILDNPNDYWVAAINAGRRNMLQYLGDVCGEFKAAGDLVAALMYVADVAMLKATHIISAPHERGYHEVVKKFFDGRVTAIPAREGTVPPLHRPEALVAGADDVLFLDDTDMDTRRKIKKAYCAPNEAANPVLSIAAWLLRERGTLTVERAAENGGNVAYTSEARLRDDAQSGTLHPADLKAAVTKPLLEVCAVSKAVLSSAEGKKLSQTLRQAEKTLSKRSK

[10] = target: T4, Tyrosyl-tRNA synthetase, putative (Trypanosoma cruzi (strain CL Brener)); test: Trypanosoma cruzi tyrosyl tRNA synthetase (TcYRS) SOP; assay type: functional; details: 30 µM
[11] = target: Chromo domain-containing protein 1 (Saccharomyces cerevisiae (strain ATCC 204508 / S288c) (Baker's yeast)) (UniProt P32657); test: ScCHD-1 Enzyme Inhibition Assay; assay type: functional; details: 30 µM; also: in the data most compounds retested in dose-response had high values
Chromo domain-containing protein 1 (Saccharomyces cerevisiae (strain ATCC 204508 / S288c) (Baker's yeast)), sequence (P32657 whole entry, the tested form may be a part): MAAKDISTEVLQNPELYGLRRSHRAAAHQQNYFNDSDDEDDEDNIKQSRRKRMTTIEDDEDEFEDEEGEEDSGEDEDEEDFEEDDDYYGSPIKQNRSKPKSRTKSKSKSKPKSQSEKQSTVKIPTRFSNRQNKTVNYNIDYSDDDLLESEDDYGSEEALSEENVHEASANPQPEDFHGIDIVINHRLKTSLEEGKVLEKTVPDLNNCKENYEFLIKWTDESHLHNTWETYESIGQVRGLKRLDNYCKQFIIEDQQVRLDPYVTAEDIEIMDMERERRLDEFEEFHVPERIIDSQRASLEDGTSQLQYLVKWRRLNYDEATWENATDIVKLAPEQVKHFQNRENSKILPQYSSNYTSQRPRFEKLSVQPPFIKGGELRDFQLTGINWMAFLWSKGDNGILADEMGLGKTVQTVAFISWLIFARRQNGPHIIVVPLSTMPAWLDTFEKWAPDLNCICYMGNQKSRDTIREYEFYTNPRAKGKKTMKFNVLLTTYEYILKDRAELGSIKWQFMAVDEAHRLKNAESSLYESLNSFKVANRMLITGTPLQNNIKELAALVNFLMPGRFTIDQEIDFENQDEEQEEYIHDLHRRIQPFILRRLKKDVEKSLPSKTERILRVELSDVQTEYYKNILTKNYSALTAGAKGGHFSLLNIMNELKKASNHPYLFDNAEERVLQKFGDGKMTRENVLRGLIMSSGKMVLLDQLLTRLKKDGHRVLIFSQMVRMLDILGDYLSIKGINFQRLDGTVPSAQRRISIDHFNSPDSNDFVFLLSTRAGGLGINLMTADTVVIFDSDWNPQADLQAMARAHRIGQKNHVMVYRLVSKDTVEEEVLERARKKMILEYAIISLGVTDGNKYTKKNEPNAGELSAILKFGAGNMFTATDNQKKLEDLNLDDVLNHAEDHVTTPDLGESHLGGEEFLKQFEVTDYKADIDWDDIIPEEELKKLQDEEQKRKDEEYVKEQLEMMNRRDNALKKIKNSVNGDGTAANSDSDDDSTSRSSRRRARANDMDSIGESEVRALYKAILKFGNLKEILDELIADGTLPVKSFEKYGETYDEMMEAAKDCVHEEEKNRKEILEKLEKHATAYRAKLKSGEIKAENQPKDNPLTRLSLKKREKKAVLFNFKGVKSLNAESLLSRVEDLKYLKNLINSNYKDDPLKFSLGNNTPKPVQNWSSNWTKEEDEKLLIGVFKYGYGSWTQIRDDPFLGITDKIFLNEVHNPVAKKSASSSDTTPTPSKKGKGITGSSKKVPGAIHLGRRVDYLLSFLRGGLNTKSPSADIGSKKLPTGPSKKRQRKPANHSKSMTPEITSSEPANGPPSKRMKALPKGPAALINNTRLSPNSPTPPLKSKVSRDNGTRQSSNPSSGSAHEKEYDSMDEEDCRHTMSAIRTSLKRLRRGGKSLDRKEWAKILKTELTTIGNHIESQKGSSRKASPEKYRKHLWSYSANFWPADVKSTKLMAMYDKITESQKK

Protein translocase subunit SecA (Escherichia coli (strain K12)), sequence (P10408 whole entry): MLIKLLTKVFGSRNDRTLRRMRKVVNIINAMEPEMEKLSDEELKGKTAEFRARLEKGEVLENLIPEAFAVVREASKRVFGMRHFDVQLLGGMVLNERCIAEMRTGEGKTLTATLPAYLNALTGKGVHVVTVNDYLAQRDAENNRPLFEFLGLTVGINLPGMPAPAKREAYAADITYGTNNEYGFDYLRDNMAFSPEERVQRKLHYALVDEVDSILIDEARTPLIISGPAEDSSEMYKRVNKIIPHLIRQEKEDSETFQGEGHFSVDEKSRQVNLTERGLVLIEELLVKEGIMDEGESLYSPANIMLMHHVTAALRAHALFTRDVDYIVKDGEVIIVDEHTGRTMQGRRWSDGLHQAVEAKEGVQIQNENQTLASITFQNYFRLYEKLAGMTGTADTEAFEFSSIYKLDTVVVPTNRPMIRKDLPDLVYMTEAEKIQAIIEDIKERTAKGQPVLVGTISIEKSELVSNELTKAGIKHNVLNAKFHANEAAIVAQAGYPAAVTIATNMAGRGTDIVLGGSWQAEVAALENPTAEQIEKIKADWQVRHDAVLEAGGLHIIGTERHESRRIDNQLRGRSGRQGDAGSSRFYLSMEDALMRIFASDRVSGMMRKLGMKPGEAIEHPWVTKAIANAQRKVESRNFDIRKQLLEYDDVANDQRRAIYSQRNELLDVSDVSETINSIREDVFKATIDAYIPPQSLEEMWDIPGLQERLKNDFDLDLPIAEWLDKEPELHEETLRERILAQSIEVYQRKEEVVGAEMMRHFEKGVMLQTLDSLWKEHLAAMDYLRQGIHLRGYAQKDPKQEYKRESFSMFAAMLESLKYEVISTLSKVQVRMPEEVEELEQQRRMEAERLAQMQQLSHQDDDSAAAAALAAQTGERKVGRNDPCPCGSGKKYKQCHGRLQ
Sialic acid-binding Ig-like lectin 9 (Homo sapiens), sequence (Q9Y336 whole entry): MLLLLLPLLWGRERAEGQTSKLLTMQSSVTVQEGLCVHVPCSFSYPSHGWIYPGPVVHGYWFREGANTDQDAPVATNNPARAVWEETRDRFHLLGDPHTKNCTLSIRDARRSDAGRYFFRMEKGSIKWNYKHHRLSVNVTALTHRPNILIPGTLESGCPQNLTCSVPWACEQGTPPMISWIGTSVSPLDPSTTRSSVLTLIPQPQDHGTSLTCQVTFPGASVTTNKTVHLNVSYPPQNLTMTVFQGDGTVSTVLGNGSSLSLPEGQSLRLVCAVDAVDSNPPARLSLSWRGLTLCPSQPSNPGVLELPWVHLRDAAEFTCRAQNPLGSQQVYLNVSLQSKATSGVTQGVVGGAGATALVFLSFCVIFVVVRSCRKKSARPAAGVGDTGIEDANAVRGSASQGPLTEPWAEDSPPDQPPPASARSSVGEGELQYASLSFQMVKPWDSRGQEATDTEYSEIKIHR

| SMILES | Percent Effect [1] [%] | Percent Effect [2] [%] | Percent Effect [3] [%] | Percent Effect [4] [%] | Percent Effect [5] [%] | Percent Effect [6] [%] | Percent Effect [7] [%] | Percent Effect [8] [%] | Percent Effect [9] [%] | Percent Effect [10] [%] | Percent Effect [11] [%] |
| --- | --- | --- | --- | --- | --- | --- | --- | --- | --- | --- | --- |
| Cc1ccc(C(=O)N2CCn3cc(CN4CCCCC4)nc3C2)o1 | -1.62 | -2.6 | 0.425 | -11.1 | -1.48 | 21.3 | 5.57 | 1.99 | -4.23 | -6.41 | 8.37 |
| Cc1cnn(CCNCc2ccc(OCC(N)=O)cc2)c1 | -7.27 | 5.33 | -3.69 | 3.41 | 3.8 | 5.21 | 4.36 | -9.67 | 3.83 | 8.64 | -7.44 |
| CC(C)NC(=O)N1CCN(CC2CC2)CC2(CC(=O)N(C)C2)C1 (configuration not stated) | 0.576 | -10.8 | 3.4 | -6.25 | 0 | 1.25 | 7.02 | -5.18 | 82.2 | -6.1 | 16.8 |
| CC(=O)Nc1nc(CN2CCn3c(nnc3C3CC3)C2)cs1 | -1.36 | 5.41 | 0.348 | 6.61 | 5.11 | -9.06 | -3.59 | 2.7 | 0.99 | 11 | -3.08 |
| Cc1ccc(C2COCCN2C(=O)c2ccc(CN(C)C)cc2)o1 (configuration not stated) | -0.657 | -5.33 | -1.26 | 2.6 | -1.85 | 2.08 | 4.01 | 0.868 | 1.64 | 1.24 | -0.0158 |
| O=C(c1cccs1)N1CCC(n2nc(-c3ccco3)ccc2=O)CC1 | -6.35 | 12.2 | 7.9 | 14 | -1.19 | -5.8 | 12.9 | 0.605 | 9.68 | 16.9 | -26.4 |
| O=C(c1cccc(Cl)c1)N1CCCn2c(CN3CCCCC3)nnc2C1 | -9.25 | 8 | -3.61 | 1.72 | -6.3 | -2.1 | 0.441 | 10.4 | 4.25 | 3.85 | -2.51 |
| CS(=O)(=O)N1CCC(C(=O)NCCNc2ncccn2)CC1 | -3.08 | 10.8 | 2.54 | -1.9 | 8.45 | -7.21 | 14.2 | 14.8 | 6.93 | 15.8 | -3.22 |
| Cc1ccc(S(=O)(=O)N2CSCC2C(=O)N(C)C2CC2)cc1Cl (configuration not stated) | -5.45 | 5.41 | -2.19 | 10.8 | 6.16 | 1.74 | 7.47 | 5.7 | 0 | 3.7 | -5.33 |
| CCCc1nc(CN2CCN(CC(O)c3ccccc3)CC2)no1 (configuration not stated) | -2.75 | 11.4 | -0.305 | 1.98 | -1.54 | 4.09 | 8.23 | 7.59 | 5.21 | -2.53 | -26.1 |
| COc1ccc(C)cc1S(=O)(=O)NCC(c1cccn1C)N(C)C (configuration not stated) | -6.79 | 8.22 | -12.1 | 2.18 | -5.49 | 1.36 | 12.2 | 6.68 | 5.38 | 10 | 104 |
| CN1CC(=O)N(c2ccccc2)CC12CCN(Cc1nccs1)C2 (configuration not stated) | 3.96 | 5.33 | 4.18 | -3.23 | -6.95 | -56.1 | 13 | -0.957 | 4.17 | 22.5 | -4.64 |
| Cc1noc(C2CCN(C(=O)c3c(C)noc3C)CC2)n1 | -3.97 | 10.8 | -5.85 | 7.55 | 1.47 | 0.248 | 11.9 | -25.3 | 6.45 | 13.6 | -4.31 |
| Cn1cc(C(=O)NCc2cn3c(n2)CN(CC2CCOCC2)CC3)cn1 | -2.09 | 5.41 | 26.2 | -3.62 | -1.95 | 1.67 | 11.9 | 20.1 | 7.92 | 15.8 | -0.801 |
| Cc1nc(C2CCCN(C(=O)c3cccc4c3OCO4)C2)no1 (configuration not stated) | -0.923 | 11.4 | 6.75 | 0.303 | -5.03 | -3.23 | 19.9 | 3.42 | 4.17 | 10.1 | -23.7 |
| COc1cccc2c1OCC(CNC(=O)CSc1nc(N)n[nH]1)C2 (configuration not stated) | -4.78 | 0 | -3.58 | 26.8 | 3.62 | -3.23 | 8.84 | 4.85 | 8.6 | 21 | -3.99 |
| Cc1noc(CCCC(=O)NC(C)c2cccnc2)n1 (configuration not stated) | 0.699 | 13.2 | 0.237 | 0.605 | -5.83 | 5.75 | 8.86 | 21.4 | 8.33 | 12.2 | -6.49 |
| CC(C)c1noc(C(C)N2CCN(CCO)CC2)n1 (configuration not stated) | 0.448 | 21.6 | -14.5 | -3.22 | -3.68 | -9.22 | 12.2 | 16.1 | 5.42 | 6.17 | -0.137 |
| O=C(c1ccsc1)N1CC(C(=O)N2CCOCC2)C2(CCOCC2)C1 (configuration not stated) | -0.06 | 2.6 | 3.52 | 3.83 | -6.21 | -3.23 | 16.5 | 7.29 | -29.6 | -1.28 | -0.146 |
| CN(C)C(=O)NCc1cc2n(n1)CCN(C[C@H]1[C@@H]3CNC[C@@H]31)C2 | -4.24 | 13.5 | -5.71 | 30.6 | 9.65 | 15.7 | 9.65 | 10.3 | 3.7 | 19.5 | -12.2 |
| COC(C(=O)N1CCCN(Cc2cscn2)CC1)c1ccccc1 (configuration not stated) | -0.131 | 21.1 | -3.46 | -3.88 | 4.89 | -5.36 | 23.2 | 6.84 | 5.39 | 24.4 | -9.91 |
| Cn1cc(CN2CCn3cc(CNC(=O)C4CCC4)nc3C2)cn1 | -3.67 | 5.33 | 4.55 | 2.73 | -0.386 | -31 | 7.69 | 0.15 | 7.29 | 12.5 | -8.18 |
